The values that follow come from PubChem BioAssay (EPA / NIEHS).

Structures are written as SMILES. Calls of active or inactive are those of the source. How the source made its calls: active means hit-call score of the fitted dose curve at least 0.9, where 1 is the maximum; inactive means score below 0.9.

The target of this test is Transcription factor E2F1 (Homo sapiens) (UniProt Q01094). In words: ATG_E2F_CIS: Attagene CIS-FACTORIAL HepG2 Assay for human E2F Transcription Factor 1 (AID 2282935). Conditions: HepG2 Attagene cis-reporter, E2F reporter RNA transcripts; actives raise or lower the signal. As to the method: ATG_CIS is a cell-based, multiplexed-readout assay that uses HepG2, a human liver cell line, with measurements taken at 24 hours after chemical dosing in a 24-well plate.ATG_E2F_CIS is one of 52 assay component(s) measured or calculated from the ATG_CIS assay. It is designed to make measurements of mRNA induction, a form of inducible reporter, as detected with fluorescence intensity signals by Reverse transcription polymerase chain reaction (RT-PCR) and Capillary electrophoresis technology.Data from the assay component ATG_E2F_CIS was analyzed into 1 assay endpoint. This assay endpoint, ATG_E2F_CIS, was analyzed with bidirectional fitting relative to DMSO as the negative control and baseline of activity. Using a type of inducible reporter, measures of mRNA for gain or loss-of-signal activity can be used to understand the reporter gene at the transcription factor-level as they relate to the gene E2F1. Furthermore, this assay endpoint can be referred to as a primary readout, because this assay has produced multiple assay endpoints where this one serves a reporter gene function. To generalize the intended target to other relatable targets, this assay endpoint is annotated to the dna binding intended target family, where the subfamily is E2F transcription factor.
Chain of Transcription factor E2F1 (Homo sapiens) (Q01094 whole entry, looked up): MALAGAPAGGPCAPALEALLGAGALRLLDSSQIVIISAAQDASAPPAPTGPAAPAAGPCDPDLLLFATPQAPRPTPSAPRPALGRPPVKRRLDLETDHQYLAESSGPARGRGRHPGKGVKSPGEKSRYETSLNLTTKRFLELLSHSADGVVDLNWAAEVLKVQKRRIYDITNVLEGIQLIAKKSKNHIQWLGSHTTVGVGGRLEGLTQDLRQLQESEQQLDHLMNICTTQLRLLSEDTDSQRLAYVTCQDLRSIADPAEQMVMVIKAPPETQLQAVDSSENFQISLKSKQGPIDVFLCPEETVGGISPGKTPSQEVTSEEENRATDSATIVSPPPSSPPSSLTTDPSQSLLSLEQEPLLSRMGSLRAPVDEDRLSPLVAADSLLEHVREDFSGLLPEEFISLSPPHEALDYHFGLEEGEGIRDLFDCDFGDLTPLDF
Human liver HepG2 cells are transiently transfected with multiple reporter transcription units (MRTUs) in 6-well plates using FuGene 6 reagent (Roche; 3 ml FuGene/1 mg DNA). The MRTU constructs are regulated by a cis-regulating element (promoter). […] A major difference between the CIS and TRANS system is that in CIS activities of endogenous TFs are measured, whereas the TRANS assay evaluates changes in activities of exogenous, chimeric NR-Gal4 proteins. […] At the end of 24 hour incubation, total RNA was isolated using TriZol reagent (Invitrogen). The isolated RNA is then reverse-transcribed using oligo(dT) primer and Mo-MLV reverse transcriptase (Invitrogen) with DNAse I (Ambion) treatment for 30 min. The one-tenth of the produced cDNA was amplified by PCR using Taq DNA polymerase (Invitrogen) and two reporter sequence-specific primers. The PCR products were fluorescently labeled by primer extension with 6-arboxyfluorescein (6-FAM) 5'-labeled reporter sequence-specific primer (2 min at 95 C, 20 s at 68 C and 10 min at 72 C) and these products were digested with 5U of HpaI (New England Biolabs) for 2h at 37 C. The fragments were purified using Qiaquick PCR columns (Qiagen), analyzed on an ABI 3130xL genetic analyzer (Applied Biosystems) with peak positions identified by using a set of X-rhodamine (ROX)-labeled MapMarker1000 molecular weight standards (BioVentures). The raw capillary electrophoresis data was processed using Attagraph software (Attagene).
For the compound `NNC(=O)CCCCC(=O)NN`, the result was inactive.
`FC(F)=C(F)C(F)(F)C(F)(F)C(F)(F)C(F)F`: the compound was classed as inactive.
With `O=CC(F)(F)C(F)(F)C(F)(F)F`, the compound was called inactive.
In the case of `FCOC(C(F)(F)F)C(F)(F)F`, the compound was classed as inactive.
The same measure, in the same setting: then `CC1=NN(c2ccccc2)C(=O)C1`, with “inactive”.
Still for that read-out and setting: then `O=S(=O)(c1ccc(OCc2ccccc2)cc1)c1ccccc1O`, with “inactive”.
On the same count and under the same terms, then `O=C(Nc1ccc(Cl)c(Cl)c1)c1cc(Cl)cc(Cl)c1O`, with “inactive”; and `CCCCCCOC(=O)c1ccc(O)cc1`, with “inactive”; and `CCCCCCCCCCCC[N+](C)(C)CCCCCCCCCCCC`, with “inactive”.
On to `Cc1cc(=O)oc2cc(O)ccc12`, for which the compound was called inactive.
Still for that read-out and setting: then `Oc1c(Cl)cc(Cl)cc1Sc1cc(Cl)cc(Cl)c1O`, with “inactive”.
Turning to `Cc1cc(C(=C2C=CC(=Nc3ccc(S(=O)(=O)O)cc3)C=C2)c2ccc(Nc3ccc(S(=O)(=O)O)cc3)cc2)cc(S(=O)(=O)O)c1N`, the outcome was inactive.
In the case of `O=S(=O)(O)c1ccc2cc(O)ccc2c1`, the compound was classed as inactive.
Same read-out and setting: then `Cc1ccc(N=Nc2c(O)ccc3ccccc23)c(C)c1`, with “inactive”.
As for `CCCCCCCCCCCCCC[n+]1ccccc1`, the compound was classed as inactive.
On the same count and under the same terms, then `O=C(NO)c1ccccc1`, with “inactive”; and `O=P(O)(O)CCC(F)(F)C(F)(F)C(F)(F)C(F)(F)C(F)(F)C(F)(F)C(F)(F)C(F)(F)F`, with “inactive”.
Same read-out and setting: then `CCOC(OCC)C(=O)c1ccccc1`, with “inactive”; and `CC(C)[C@@H]1CC[C@@H](C)C[C@H]1O`, with “inactive”; and `CCCCCCCCCCCC[N+](C)(C)Cc1ccccc1`, with “inactive”.
Regarding `CCCC=O`, the compound was called inactive.
Still for that read-out and setting: the entry for `CC(C)c1c(C(=O)Nc2ccccc2)c(-c2ccccc2)c(-c2ccc(F)cc2)n1CC[C@@H](O)C[C@@H](O)CC(=O)O` is “inactive”; for `O=C(CC(=O)C(F)(F)C(F)(F)C(F)(F)F)c1cccs1` it is “inactive”.
Regarding `CCc1cccc(CC)c1NC(=O)C(=O)O`, the outcome was inactive.
Still for that read-out and setting: then `CCCCCCCCCCCC(=O)NCCCN(C)C`, with “inactive”; and `O=C(CCCN1CCC(O)(c2ccc(Cl)cc2)CC1)c1ccc(F)cc1`, with “inactive”.
On the same count and under the same terms, the entry for `Brc1ccc(Oc2ccc(Br)cc2Br)cc1` is “inactive”.
On the same count and under the same terms, the entry for `COC1=CC(=O)C[C@@H](C)[C@]12Oc1c(Cl)c(OC)cc(OC)c1C2=O` is “inactive”; for `CCCCCCc1ccc(N)cc1` it is “inactive”; for `CCCCCc1ccc(O)cc1` it is “inactive”.
Consider `CCCCc1oc2ccccc2c1C(=O)c1cc(I)c(OCCN(CC)CC)c(I)c1`, for which the compound was classed as inactive.
Same read-out and setting: then `O=P(O)(O)CCC(F)(F)C(F)(F)C(F)(F)C(F)(F)C(F)(F)C(F)(F)F`, with “inactive”; and `CCCCC=O`, with “inactive”.
As for `O=C(F)C(F)(F)C(F)(F)C(F)(F)C(=O)F`, the outcome was inactive.
Still for that read-out and setting: then `CCOC(=O)CN[C@@H](C(=O)N1CC[C@H]1C(=O)NCc1ccc(/C(N)=N/O)cc1)C1CCCCC1`, with “inactive”; and `CCCCCCCCCCCCCCCC(=O)OC`, with “inactive”; and `Cc1ccc2ccc3ccc(C)cc3c2c1`, with “inactive”.
The term AC50 denotes the concentration giving half of the maximal activity seen. As to `CC1COCc2cc3c(cc21)C(C)(C)C(C)C3(C)C` (stereo not given), the AC50 was 159 µM (active).
Take `CC(C)(c1ccc(Oc2ccc(N)cc2)cc1)c1ccc(Oc2ccc(N)cc2)cc1`: the call was inactive.
Same read-out and setting: the entry for `COC(=O)C(F)(F)C(F)(F)C(F)(F)C(F)(F)C(F)(F)F` is “inactive”.
